Compound activity deposited in PubChem by National Center for Advancing Translational Sciences (NCATS).
The list is not random: actives were taken first. Their share in the collection is about 11%.
JMJD2A Tudor inh = qHTS Assay for Inhibitors of JMJD2A-Tudor Domain. actives 4.4% (n = 390,000). AlphaScreen JMJD2A-Tudor / H3K4me3 peptide binding. Potency, µM (highest dose often 114 µM), for the others: at the top dose activity change, negative = inhibition, hits mostly inhibitors. AID 504339, 2011; also: % is scaled to controls: 0 for no effect and ±100 for the full control effect; nearly all actives have a fitted effect of over 50% in size
G9a block = qHTS Assay for Inhibitors of Histone Lysine Methyltransferase G9a | actives 8.8% (n = 350,000) | Potency, µM (top dose mostly 102 µM), for inactives: at the highest dose activity, negative = inhibition, actives largely listed as inhibitors | Histone-lysine N-methyltransferase EHMT2 (Homo sapiens), Q96KQ7 | G9a H3K9 monomethylation, AlphaScreen, 2 h; also: % is scaled to controls: 0 for no effect and ±100 for the full control effect; nearly all actives have a fitted effect of over 75% in size
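AlphaScreen detection with an anti-monomethyl H3K9 antibody quantified product after a 2 h room-temperature reaction containing 500 nM biotinylated H3K9 peptide, 20 µM SAM and 20 nM enzyme, which had been preincubated 15 min with compound.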
BAZ2B inh = qHTS Assay for Inhibitors of BAZ2B; Bromodomain adjacent to zinc finger domain protein 2B (Homo sapiens), Q9UIF8; AlphaScreen BAZ2B-H3K14Ac peptide displacement; Potency, µM (titrated, usually from 114 µM), for the others: top-dose activity change, negative = inhibition, usual class: inhibitors; actives 4.4% (n = 360,000); also: % is scaled to controls: 0 for no effect and ±100 for the full control effect; nearly all actives have a fitted effect of over 60% in size
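Multi-concentration screen (max 110 uM) measuring displacement of acetylated histone H3 peptide from BAZ2B by AlphaScreen, using 50 nM protein, 50 nM peptide and 10 ug/mL streptavidin donor plus Ni-chelate acceptor beads.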
L3MBTL1 inh = qHTS Assay for the Inhibitors of L3MBTL1; Lethal(3)malignant brain tumor-like protein 1 (Homo sapiens), Q9Y468; AlphaScreen L3MBTL1–H3K9me1 peptide binding; Potency, µM (titrated, usually from 57.1 µM), without a hit: at the highest dose activity, negative = inhibition, usual class: inhibitors; actives 0.66% (n = 230,000); AID 485360, 2010; also: % is scaled to controls: 0 for no effect and ±100 for the full control effect; nearly all actives have a fitted effect of over 60% in size
Target sequence (Q9Y468 whole entry, looked up): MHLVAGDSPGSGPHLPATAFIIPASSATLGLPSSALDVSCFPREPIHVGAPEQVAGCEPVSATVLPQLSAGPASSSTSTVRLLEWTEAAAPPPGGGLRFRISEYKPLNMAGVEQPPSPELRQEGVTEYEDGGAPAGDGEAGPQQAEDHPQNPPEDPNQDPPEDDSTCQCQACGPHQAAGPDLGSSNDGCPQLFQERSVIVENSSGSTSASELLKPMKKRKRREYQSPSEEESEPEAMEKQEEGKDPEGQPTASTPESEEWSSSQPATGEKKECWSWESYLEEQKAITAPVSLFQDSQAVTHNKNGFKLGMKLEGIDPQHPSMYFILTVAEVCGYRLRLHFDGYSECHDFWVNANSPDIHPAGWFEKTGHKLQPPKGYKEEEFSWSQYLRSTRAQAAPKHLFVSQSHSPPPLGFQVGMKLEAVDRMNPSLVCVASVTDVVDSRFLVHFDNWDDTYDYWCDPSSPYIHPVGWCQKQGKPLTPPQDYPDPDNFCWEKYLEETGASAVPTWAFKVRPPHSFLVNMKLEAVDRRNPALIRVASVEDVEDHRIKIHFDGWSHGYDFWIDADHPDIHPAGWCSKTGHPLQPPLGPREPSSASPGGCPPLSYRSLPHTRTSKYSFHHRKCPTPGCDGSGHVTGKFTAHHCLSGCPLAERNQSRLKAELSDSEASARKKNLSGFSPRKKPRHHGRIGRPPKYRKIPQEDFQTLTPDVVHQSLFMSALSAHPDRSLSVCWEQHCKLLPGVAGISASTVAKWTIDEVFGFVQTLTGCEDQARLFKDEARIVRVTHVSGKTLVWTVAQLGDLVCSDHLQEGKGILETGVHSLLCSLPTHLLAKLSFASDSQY
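Displacement of a biotinylated histone H3(1-15) peptide monomethylated at Lys9 (75 nM) from L3MBTL1 (50 nM) was measured by AlphaScreen after a 30 min room-temperature compound incubation; cefsulodin titration served as intraplate control.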
HP1b chromo inh = HTS for Inhibitors of HP1-beta Chromodomain Interactions with Methylated Histone Tails. Chromobox protein homolog 1 (Homo sapiens), P83916. AlphaScreen HP1-beta / biotin-H3K9me3 peptide binding. Potency, µM (titrated, usually from 114 µM), for the others: top-dose activity change, negative = inhibition, actives largely listed as inhibitors. actives 0.56% (n = 390,000). AID 540317, 2011; also: nearly all actives have a fitted effect of over 70% in size
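AlphaScreen: HP1-beta (50 nM) preformed 30 min with biotin-H3(1-18)K9me3 peptide (50 nM) in PBS pH 7.4, 0.01% Tween-20. Compound added for 30 min at RT, then streptavidin donor/nickel chelate acceptor beads (10 ug/mL) for 30 min.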
Starred values were filed as active, the others as inactive; ? = inconclusive; . = no result shown; [ ] = remark or other dose. Calls follow the shape of the dose curve; as a rule, active = well fitted inhibition curve with a large enough effect; inconclusive = small, poorly fitted or top-dose-only effect; inactive = no such curve, though single readings can be large or run the other way. Potency is read from the fitted curve at half-maximal effect.

SMILES | JMJD2A Tudor inh | G9a block | BAZ2B inh | L3MBTL1 inh | HP1b chromo inh
O=C(c1ccc(Cl)cc1[N+](=O)[O-])N(Cc1ccccc1)Cc1ccccc1 | . | 79µM* | ? | -6% | .
COc1cccc(Cc2n[nH]c(=S)n2Cc2ccco2)c1 | 14µM* | 7.9µM* | -32% | -3% | -7%
O=C(COC(=O)c1cccc(C(=O)OCC(=O)NC2CC2)n1)NC1CC1 | ? | 14µM* | . | 8% | 9%
COc1ccc(S(=O)(=O)N2CCCOC2CNC(=O)C(=O)NCCCn2ccnc2)cc1OC (stereo not drawn) | -14% | 4% | 71µM* | -8% | 8%
CCC[C@@H](NS(=O)(=O)c1ccc(C)cc1)C(=O)Oc1ccc2c3c(c(=O)oc2c1)CCC3 | -9% | ? | 2% | 4% | 18%
Cc1ncc([N+](=O)[O-])n1Cc1cccc(F)c1 | -10% | 3% | -13% | 9% | 25%
O=C(CSc1ncn[nH]1)c1ccco1 | -5%[11.4 µM] | 5.6µM* | 0% | -10% | ?
CN(C)c1cccc2c1c(NC(=O)Nc1ccc(Cl)cc1Cl)nn2C | -20% | -10% | 1% | 6% | 25%
O=C(CN1CCCCC1)Nc1ccc(F)c(Cl)c1 | 5% | 14% | 2% | -2% | 21%
COc1ccccc1N(CC(=O)Nc1cc(C)cc(C)c1)S(C)(=O)=O | -18% | -16%[59 µM] | -9% | . | -6%
COc1ccc(Nc2cc(C(=O)NCCCN3CCN(c4ccc(OC)cc4)CC3)c3ccccc3n2)cc1 | 22µM* | 11µM* | 14µM* | . | ?
N#CN1CCC(NS(=O)(=O)c2cccc(C(F)(F)F)c2)CC1 | -8% | . | . | . | .
C=CCSc1nc2c(c(=O)[nH]c(=O)n2C)n1Cc1ccc(C)cc1 | -19% | 14µM* | 1% | -10% | -6%
Nc1nc(NCc2ccco2)nc(N2CCCCCC2)c1[N+](=O)[O-] | 56µM* | ? | 50µM* | -5% | ?
O=C(NCCc1ccccc1)c1sc2ncccc2c1-n1cccc1 | -32% | -2%[59 µM] | -39% | . | -5%[57 µM]
O=C(/C=C/c1ccccc1)N1CCOCC1 | 1% | 11%[12.7 µM] | -4% | . | 32%
COc1ccc(C2N=C(Nc3nc4ccccc4o3)NC3=C2C(=O)CC(C)(C)C3)cc1 (stereo not drawn) | -8%[57.1 µM] | . | . | . | 13%[57 µM]
Cc1nc([N+](=O)[O-])cn1CC(=O)Nc1ccc(F)c(Cl)c1 | -16% | 13% | 4% | -6% | 6%
COc1ccc(C(C)=O)cc1CSc1nnc(Nc2ccc(C)cc2)s1 | 3% | 10µM* | -34% | 5% | 53%
O=C(Nc1ccc(Cl)cc1F)C1CC(=O)N(Cc2ccco2)C1 (stereo not drawn) | -13% | 56µM* | 7% | 1% | 22%
COc1cccc(-n2c(=O)c3sc4ccccc4c3n(CC(=O)Nc3ccccc3OC)c2=O)c1 | -19% | ? | ? | . | 18%
COc1ccc(-n2c(C)cc(C(=O)CSc3nnc(-c4ccoc4C)n3C)c2C)cc1 | ? | 50µM* | ? | -11% | ?
CC(OC(=O)c1cccnc1SCc1cc(=O)n2ccccc2n1)c1ccccn1 (stereo not drawn) | -4% | 50µM* | -33% | . | 19%
COc1ccccc1C(=O)N1CCN(Cc2c[nH]c3ccccc23)CC1 | 18µM* | -20% | 50µM* | . | ?
c1c[nH]c(CN2CCN(Cc3ncc[nH]3)CC2)n1 | 14µM* | . | . | . | 23%
SMILES | JMJD2A Tudor inh | G9a block | BAZ2B inh | L3MBTL1 inh | HP1b chromo inh
N=C1C(c2ccccc2)=C(O)CN1c1cccc(S(=O)(=O)N2CCOCC2)c1 | 20µM* | 1% | -1% | 2% | 10%
COc1ccccc1NC(=S)NCCc1c[nH]c2ccccc12 | ? | -7%[0.501 µM] | 45µM* | -14% | 8.9µM*
Cc1cccc(NC(=O)CSc2nc(C)cc(C)c2C(=O)Nc2ccc(Cl)cc2)c1 | 5% | 4%[59 µM] | -1% | . | 39%
O=[N+]([O-])c1cc2oc3c(c2c(C=NCc2ccccc2)c1O)CCCC3 | 71µM* | 3%[59 µM] | -30% | 1% | ?
CCCCOc1ccc(OCCCN2CCOCC2)cc1 | -18% | -37%[2.33 µM] | -37% | -9% | 25%
S=c1[nH]nc(COc2ccccc2)n1/N=C/c1ccccc1Br | -26% | 8.9µM* | -17% | . | 4%
O=C(N/N=C/c1cccc(O)c1)c1ccccc1O | -7%[11.4 µM] | 21% | -17% | -5% | 56%
CCCCOC(=O)c1ccc(OC(=O)c2sc3ncn(Cc4ccccc4Cl)c(=O)c3c2C)cc1 | -2% | 1%[59 µM] | 2% | . | 11%
COc1ccccc1C(=O)Nc1nnc(SCc2cc(=O)c3cc(Cl)ccc3[nH]2)s1 | -29% | -3%[59 µM] | -4% | . | 8%[57 µM]
O=C1Cc2cc(S(=O)(=O)N3CCN(c4ccc(F)cc4)CC3)ccc2N1 | -26%[229 µM] | . | . | . | .
COc1cc(C2C(C(=O)c3cc4ccccc4o3)=C(O)C(=O)N2c2cc(C)on2)cc(OC)c1OC (stereo not drawn) | -17% | 45µM* | -28%[57.1 µM] | . | 29%
COc1ccccc1NC(=O)C(C)Sc1nnc2ccc3ccccc3n12 (stereo not drawn) | -9% | ? | -3% | . | 24%
CCNc1c(C(=O)O)ccc2c1C(=O)c1ccccc1C2=O | -27% | ? | 35µM* | -6% | -30%
Cc1ccc(S(=O)(=O)NCCc2nnc(SCc3cccnc3)n2C)cc1 | -11% | 0% | -17% | . | 20%
CN(C)CCN1C(=O)C(=O)/C(=C(/O)c2ccc(S(=O)(=O)N3CCOCC3)cc2)C1c1ccc(F)cc1 (stereo not drawn) | -7% | 52% | -9% | . | 44%
O=C1c2cccc3cccc(c23)C(=O)N1OS(=O)(=O)c1ccccc1 | -23% | 27%[59 µM] | 7% | -5% | 4%
COc1cc(C(=O)Nc2ccc(NC(=O)C(C)C)nc2)cc(OC)c1OC | -22% | ? | 79µM* | . | 26%
CC(C)C1Nc2ccc(C(=O)NCc3ccco3)cc2NC1=O (stereo not drawn) | 0% | 79µM* | -3% | . | 3%
CC1(c2ccc(Cl)cc2)NC(=O)N(CC(=O)NCCC2=CCCCC2)C1=O (stereo not drawn) | 2% | 0.89µM* | 0% | -2% | 54%
CCN(CC)CCNC(=O)c1sc2ncccc2c1-n1cccc1 | -22% | 6%[59 µM] | -15% | . | 11%[57 µM]
O=C(Nc1ccc(N2CCOCC2)cc1)C1CCCCC1 | -7% | -29%[59 µM] | 1% | . | 12%
